# Measured values from PubChem BioAssay (EPA / NIEHS).
# Where “and” joins values, the source holds several entries; their conditions need not be identical. Equal values may be shown once. Where a structure was tested more than once in an assay, its records may differ in their call. Calls of active or inactive are those of the source. Rule for the calls: active = hit-call score of the fitted dose curve at least 0.9, where 1 is the maximum; inactive = score below 0.9.
# Biological target: CCAAT/enhancer-binding protein beta (Homo sapiens) (UniProt P17676)
# Sequence (P17676 whole entry, looked up): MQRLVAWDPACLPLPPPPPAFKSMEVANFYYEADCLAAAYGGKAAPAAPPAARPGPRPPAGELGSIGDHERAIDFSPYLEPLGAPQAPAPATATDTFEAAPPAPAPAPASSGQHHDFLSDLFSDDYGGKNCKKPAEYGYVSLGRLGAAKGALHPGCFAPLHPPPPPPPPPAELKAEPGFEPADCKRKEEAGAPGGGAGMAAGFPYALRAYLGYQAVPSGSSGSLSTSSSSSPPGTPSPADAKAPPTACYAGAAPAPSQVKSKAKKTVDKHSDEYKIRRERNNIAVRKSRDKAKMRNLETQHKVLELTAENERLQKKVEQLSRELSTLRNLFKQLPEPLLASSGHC
# Test: ATG_C_EBP_CIS: Attagene CIS-FACTORIAL HepG2 Assay for human CCAAT/Enhancer Binding Protein (C/EBP) beta (AID 2282927)
# Conditions: HepG2 Attagene cis-factorial transcription factor reporter; actives raise or lower the signal
# Protocol: ATG_CIS is a cell-based, multiplexed-readout assay that uses HepG2, a human liver cell line, with measurements taken at 24 hours after chemical dosing in a 24-well plate.ATG_C_EBP_CIS is one of 52 assay component(s) measured or calculated from the ATG_CIS assay. It is designed to make measurements of mRNA induction, a form of inducible reporter, as detected with fluorescence intensity signals by Reverse transcription polymerase chain reaction (RT-PCR) and Capillary electrophoresis technology.Data from the assay component ATG_C_EBP_CIS was analyzed into 1 assay endpoint. This assay endpoint, ATG_C_EBP_CIS, was analyzed with bidirectional fitting relative to DMSO as the negative control and baseline of activity. Using a type of inducible reporter, measures of mRNA for gain or loss-of-signal activity can be used to understand the reporter gene at the transcription factor-level as they relate to the gene CEBPB. Furthermore, this assay endpoint can be referred to as a primary readout, because this assay has produced multiple assay endpoints where this one serves a reporter gene function. To generalize the intended target to other relatable targets, this assay endpoint is annotated to the dna binding intended target family, where the subfamily is basic leucine zipper.
# Human liver HepG2 cells are transiently transfected with multiple reporter transcription units (MRTUs) in 6-well plates using FuGene 6 reagent (Roche; 3 ml FuGene/1 mg DNA). The MRTU constructs are regulated by a cis-regulating element (promoter). […] A major difference between the CIS and TRANS system is that in CIS activities of endogenous TFs are measured, whereas the TRANS assay evaluates changes in activities of exogenous, chimeric NR-Gal4 proteins. […] At the end of 24 hour incubation, total RNA was isolated using TriZol reagent (Invitrogen). The isolated RNA is then reverse-transcribed using oligo(dT) primer and Mo-MLV reverse transcriptase (Invitrogen) with DNAse I (Ambion) treatment for 30 min. The one-tenth of the produced cDNA was amplified by PCR using Taq DNA polymerase (Invitrogen) and two reporter sequence-specific primers. The PCR products were fluorescently labeled by primer extension with 6-arboxyfluorescein (6-FAM) 5'-labeled reporter sequence-specific primer (2 min at 95 C, 20 s at 68 C and 10 min at 72 C) and these products were digested with 5U of HpaI (New England Biolabs) for 2h at 37 C. The fragments were purified using Qiaquick PCR columns (Qiagen), analyzed on an ABI 3130xL genetic analyzer (Applied Biosystems) with peak positions identified by using a set of X-rhodamine (ROX)-labeled MapMarker1000 molecular weight standards (BioVentures). The raw capillary electrophoresis data was processed using Attagraph software (Attagene).
SMILES,AC50,outcome
CCOP(=S)(OCC)SCn1c(=O)oc2cc(Cl)ccc21,12.9 µM (active),
COC(=O)C=C(C)OP(=O)(OC)OC,,inactive
CCOC(=O)CC(SP(=S)(OC)OC)C(=O)OCC (stereo not given),,inactive
CS/C(C)=N/OC(=O)N(C)SN(C)C(=O)O/N=C(\C)SC,,inactive
COP(N)(=O)SC (stereo not given),,inactive
C#CCOS(=O)OC1CCCCC1Oc1ccc(C(C)(C)C)cc1 (stereo not given),0.658 µM (active),
CC1=C(C(=O)Nc2ccccc2)SCCO1,,inactive
CO/C=C(/C(=O)OC)c1ccccc1Oc1cc(Oc2ccccc2C#N)ncn1,7.46 µM (active),inactive
Oc1ccccc1-c1ccccc1,,inactive
N#Cc1cc(Br)c(O)c(Br)c1,18.8 µM (active),
CC(C)C1(C)N=C(c2nc3ccccc3cc2C(=O)O)NC1=O (stereo not given),,inactive
COc1cnc(OC)n2nc(NS(=O)(=O)c3c(OCC(F)F)cccc3C(F)(F)F)nc12,,inactive
CCON=C(CC)C1=C(O)CC(c2c(C)cc(C)cc2C)CC1=O (stereo not given),,inactive
CCCCNC(=O)OCC#CI,25.3 µM (active),inactive
CC(C)(C)c1ccc(CSc2cnn(C(C)(C)C)c(=O)c2Cl)cc1,0.0129 µM (active),
CCCN(CCC)c1c([N+](=O)[O-])cc(S(N)(=O)=O)cc1[N+](=O)[O-],,inactive
CCCC1COC(Cn2cncn2)(c2ccc(Cl)cc2Cl)O1 (stereo not given),,inactive
Cc1ccc(-c2c(Cl)nc(C#N)n2S(=O)(=O)N(C)C)cc1,7.57 µM (active),
O=C(O)COc1nc(Cl)c(Cl)cc1Cl,,inactive

SMILES,AC50,outcome
C=CC1(C)OC(=O)N(c2cc(Cl)cc(Cl)c2)C1=O (stereo not given),,inactive
COC(=O)C(C)Oc1ccc(Oc2ccc(Cl)cc2Cl)cc1 (stereo not given),,inactive
C=CCC1=C(C)C(OC(=O)C2C(C=C(C)C)C2(C)C)CC1=O (stereo not given),70.3 µM (active) and 111 µM (active) and 13.8 µM (active),inactive
CON(C)C(=O)Nc1ccc(Cl)c(Cl)c1,,inactive
CCCCOC(=O)c1ccccc1C(=O)OCCCC,,inactive
CNC(=O)ON=CC(C)(C)SC,,inactive
OC(c1ccc(Cl)cc1)(c1cncnc1)c1ccccc1Cl (stereo not given),,inactive
COC(=O)c1ccccc1C(=O)OC,,inactive
COP(=S)(OC)Oc1nc(Cl)c(Cl)cc1Cl,,inactive
CCNc1nc(Cl)nc(NCC)n1,,inactive
CCOc1cc(Oc2ccc(C(F)(F)F)cc2Cl)ccc1[N+](=O)[O-],23.6 µM (active),
COC(=O)N(OC)c1ccccc1COc1ccn(-c2ccc(Cl)cc2)n1,0.401 µM (active),
O=C(O)c1nc(Cl)ccc1Cl,,inactive
O=C(Nc1ccccc1)Nc1ccnc(Cl)c1,50 µM (active),
C=CCC1=C(C)[C@@H](OC(=O)[C@@H]2[C@@H](C=C(C)C)C2(C)C)CC1=O,,inactive
CCc1nn(C)c(C(=O)NCc2ccc(C(C)(C)C)cc2)c1Cl,1.19 µM (active),
N#CC(CCc1ccc(Cl)cc1)(Cn1cncn1)c1ccccc1 (stereo not given),,inactive
Cc1cc(Cl)ccc1OCC(=O)O,,inactive
